Shown are actives, neighbours in structure and some others; about 20% of the full set was active somewhere.
Shiga inhibitor – A qHTS for Small Molecule Inhibitors of Shiga Toxin; Vero cells, Shiga toxin protein synthesis inhibition reporter; inhibition, % at 38.7 µM; hit rate 9.2% among 290,000; AID 2315, 2010; in the data active = inhibition mostly above about 28%, no sharp cut-off; inactive = mostly below about 43%; also: 0% is about no effect
Pf growth 48h – Primary qHTS for delayed death inhibitors of the malarial parasite plastid, 48 hour incubation. P. falciparum luciferase growth in erythrocytes, 48 h. Potency, µM (titrated, usually from 28.7 µM), for inactives: at the top dose activity change, negative = inhibition, most hits filed as inhibitors. hit rate 5.9% among 310,000; also: potency is read from the fitted curve at half-maximal effect; % is scaled to controls: 0 for no effect and ±100 for the full control effect
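Growth was read as firefly luciferase luminescence after a 48 h, 37 C, 5% CO2 exposure of compounds to reporter-bearing P. falciparum cultures (0.1% parasitemia, 2% hematocrit final) in Albumax-supplemented RPMI 1640.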
HCMV antiviral – qHTS Assay for inhibitors of the human cytomegalovirus (HCMV) | HFF cells, HCMV-luciferase reporter, 72 h; stronger effect = lower value | activity change, negative = inhibition, % at 57.5 µM | hit rate 4.5% among 410,000 | AID 1259415, 2018; in the data active = activity change below about -60%; inconclusive = no clear call, values can overlap the other calls; inactive = above about -39%; also: % is scaled to controls: 0 for no effect and ±100 for the full control effect
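Two compound doses tested in HFFs infected with HCMV-luciferase, MOI 1 PFU/cell, 72 h at 37C. Lysate luminescence read with OneGlo; data normalized against buffer-only and 10uM Salinomycin inhibitor controls.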
Pf growth 96h – Primary qHTS for delayed death inhibitors of the malarial parasite plastid, 96 hour incubation | P. falciparum luciferase reporter growth, 96 h | Potency, µM (top dose mostly 28.7 µM), for the others: at the top dose activity change, negative = inhibition, hits mostly inhibitors | hit rate 6.9% among 320,000 | AID 504834, 2011; also: potency is read from the fitted curve at half-maximal effect; % is scaled to controls: 0 for no effect and ±100 for the full control effect
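Two parasite generations (96 h, 37 C, 5% CO2) of compound exposure in infected erythrocytes (0.05% parasitemia, 2% hematocrit). Luciferase-reporter P. falciparum; decreased luminescence indicates inhibited growth, aimed at apicoplast-acting delayed death.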
Cycloheximide cs – Cycloheximide Counterscreen for Small Molecule Inhibitors of Shiga Toxin; cell reporter, cycloheximide protein synthesis inhibition counterscreen; max response, %; hit rate 12% among 300,000; in the data active = max response mostly above about 13%, no sharp cut-off; inactive = mostly below about 14%; also: read at 38.3 µM for the half of the compounds with a filed dose; 0% is about no effect
* = called active by the depositor; ? = inconclusive; . = not tested or not shown; + = active, no number; [ ] = dose if it differs, or a comment. Unless noted, calls follow the shape of the dose curve; as a rule, active = well fitted inhibition curve with a large enough effect; inconclusive = small, poorly fitted or top-dose-only effect, or another doubt; inactive = no such curve, though single readings can be large or run the other way.

SMILES	Shiga inhibitor	Pf growth 48h	HCMV antiviral	Pf growth 96h	Cycloheximide cs
COc1ccc(C(CNC(=O)COc2ccc(Cl)cc2C)N2CCCCC2)cc1 (stereo unspecified)	26	12µM*	1	-29%	2
CC(=O)N1CCC(C(=O)N2c3ccccc3N=C(c3ccc(C(F)(F)F)cc3)C2C(=O)NC(C)(C)C)CC1 (stereo unspecified)	.	.	42	.	.
COc1cccc(-c2cc(C(=O)Nc3ccncc3)c3ccccc3n2)c1	-10	0.74µM*	3	?	-5
CC(=O)Nc1ccc(/C(C)=N/Nc2nc(Nc3ccccc3)nc(N3CCOCC3)n2)cc1	21	2.1µM*	35	26%	6
CCc1c(C)[nH]c(C(=O)OCc2ccccc2)c1C	81*	37%	-3	18%	28*
O=C(CSc1nnc2ccccn12)Nc1cccc(S(=O)(=O)N2CCOCC2)c1	-3	-5%	21	-2%	-5
COc1cccc(/C=C/c2onc(C)c2S(=O)(=O)N2CCC(C(=O)N3CCC(C)CC3)CC2)c1	.	.	0	.	.
CCCCN(C)CCNC(=O)C1CCN(c2nc3ccc(CC)cc3s2)CC1	.	.	-98*	.	.
O=C(NCCCN1CCCC1=O)c1csc2ccccc12	17	16%	69	.	12*
COc1ccc(C(=O)CC(=O)C(=O)Nc2ccc(Cl)cc2)cc1	37	.	-19	26%	14*
Cc1nc(Nc2ccc(O)cc2)c2c3c(sc2n1)CCCC3	-4	15µM*	-76*	?	2
CC(Nc1nc(N2CCCCC2)nc2ccccc12)c1ccccc1 (stereo unspecified)	-4	.	-36	?	3
COC(=O)c1ccc(-n2c(C)cc(C(=O)CSc3cccc[n+]3[O-])c2C)cc1	-23	-27%	?	0%	5
CN(C)CCNC(=O)c1cccc(-c2cnc3c(NC=O)cc(-c4cccs4)cn23)c1	.	.	-87*	.	.
CN1CCC(N(C)C(=O)c2ccc(Cl)c(S(=O)(=O)N3CCCCC3)c2)CC1	.	-18%	-12	?	.
Cc1cccc(CSCCNC(=S)Nc2ccccc2)c1	12	-25%	?	-10%	-2
c1ccc2nc(-c3ccc4c(c3)OCO4)ccc2c1	71*	292%	116	240%	55*
Cc1ccc(SCC(=O)OCC(=O)N(C)CC(=O)Nc2ccc(F)cc2)cc1C	.	7%	-5	26%	.
Cn1c(O)c(C=NCc2ccco2)c(=O)n(C)c1=O	-12	.	-21	1%	-2
CC(C)(C)c1ccc(Oc2cccc(C3CC(=O)C(C4NCCc5ccccc54)C(=O)C3n3cncn3)c2)cc1 (stereo unspecified)	10	1.2µM*	?	14%	9
Cc1cc(C)c2nc(Cl)c(CN(Cc3ccco3)C(=O)Nc3ccccc3C)cc2c1	14	12µM*	-63*	?	10
CCOc1ccc2nc(N3C(=O)/C(=C/c4ccccc4)NC3=S)sc2c1	177*	21%	67	4.7µM*	27*
NC(=O)C1(N2CCCCC2)CCN(Cc2ccc(Br)cc2)CC1	13	-10%	?	4%	26*
O=C(CSc1ccccn1)Nc1ccc(Cl)c([N+](=O)[O-])c1	30	402%	-40	?	12
Cc1ccc(N(C(C)C(=O)N2CCCCC2)S(C)(=O)=O)cc1C (stereo unspecified)	-18	-1%	-10	-8%	5
SMILES	Shiga inhibitor	Pf growth 48h	HCMV antiviral	Pf growth 96h	Cycloheximide cs
COC(=O)C1=CN(Cc2ccc(OC)c(OC)c2)C=C(C(=O)OC)C1c1cccc(F)c1	-2	9.3µM*	-2	10µM*	-4
CCC1CCCCN1C(=O)COC(=O)COc1ccc(Br)cc1 (stereo unspecified)	.	.	-19	.	.
Cc1nn(-c2ccccc2)c(Cl)c1/C=C1\C(=O)N(C)C(=S)N1C	25	?	1	13µM*	4
CCC(=O)Nc1ccccc1-c1nc2ccccc2n(C(C)C(=O)Nc2ccc(OC)cc2)c1=O (stereo unspecified)	.	.	5	.	.
CCN(C[C@H]1N[C@@](Cc2ccccc2)(C(=O)OC)[C@H]2C(=O)N(C)C(=O)[C@@H]12)C(=O)c1ccc(C)cc1	.	.	-13	.	.
Cc1ccnc(NS(=O)(=O)c2ccc(NC(=O)/C=C/c3cccs3)cc2)n1	24	28%	-7	38%	-2
CC(=O)Nc1ccc(C(=O)NCC2CCCCC2)cc1	16	12%	.	46%	20*
C=CCn1c(=S)[nH]c2sccc2c1=O	-10	27%	8	4%	0
COc1cc(N/N=C(\C)c2ccc(O)c(C)c2)nc(-c2ccccc2)n1	15	?	-90*	?	21
CCCC(=O)N1CCN(c2nc3ccc(Cl)cc3s2)CC1	50*	50%	-20	11%	43*
COc1ccc(N/C(C)=C2/C(=O)C(=O)N(CCO)C2c2ccc(Br)cc2)cc1 (stereo unspecified)	-4	?	-96*	?	-2
C/C(CC(C)C)=N\NC(=O)Nc1ccccc1	42*	38%	18	?	42*
NC(=O)C1C2C=CC(C2)C1c1ccccc1 (stereo unspecified)	.	.	-27	.	.
CC1C(=O)N(Cc2cccc(F)c2)c2ccccc2N1C(=O)c1ccccc1 (stereo unspecified)	5	?	?	?	6
CS(=O)(=O)NNC(=O)c1cc2cc3ccccc3nc2s1	53*	3%	-23	4.7µM*	22
CCN(CC)CCCN(c1ccccc1)C1Cc2ccccc2C1	.	1.9µM*	-12	?	.
COc1cc2cc(CN(Cc3cccnc3)C(=O)Nc3ccccc3F)c(=O)[nH]c2cc1OC	13	7.4µM*	12	22%	-1
Cc1ccc2scc(N3CCN(C)CC3)c(=O)c2c1	83*	.	36	.	48*
O=C(CSc1nc2ccccc2n1Cc1ccccc1Cl)N/N=C/c1ccccc1C(=O)O	39	?	?	5.2µM*	17*
CC(Cc1ccco1)NC(=O)c1ccc(C(F)(F)F)cc1 (stereo unspecified)	+	320%	62	447%	43*
COc1ccc2[nH]c(C)c(CCNc3ccc(C(F)(F)F)cc3[N+](=O)[O-])c2c1	10	?	-20	15µM*	0
CSCC(=O)N1CCC(n2nccc2NC(=O)CCCc2ccccc2)CC1	14	-16%	22	-7%	21*
COCCNC(=O)CN(C(=O)CCC(=O)Nc1ccccn1)c1ccc(C)cc1	-8	11%	48	-20%	-2
O=C(NC(=S)NNC(=O)c1ccccc1O)c1ccc(F)cc1	.	-16%	69	-28%	6
COc1ccccc1Nc1nc(N)nc(CN2CCN(Cc3ccc4c(c3)OCO4)CC2)n1	-12	?	-2	0%	-2
Cc1cc2cc(CN(CCCN3CCOCC3)C(=O)NC3CCCCC3)c(=O)[nH]c2cc1C	-4	4.7µM*	41	240%	-2
Cc1ccc(C)c(C(=O)CN2Cc3ccccc3C2=O)c1	65*	19%	27	39%	22*
COc1ccc(-c2cc(=O)oc3cc(OCC(C)=O)ccc23)cc1	3	-2%	14	9%	-2
CCOc1ccccc1-n1cc2c(c1-c1ccc(OC)cc1)c(=O)n(C)c(=O)n2C	.	.	5	.	.

Screens as filed in PubChem.
